# Screening results as filed in PubChem.
# Mtb FBA inh: inhibits M. tuberculosis FBA enzyme; P9WQA3; purified M. tuberculosis FBA, fluorescence read-out; inhibition, % at 1 µM; hit rate 2.3% among 360,000; AID 588726; in the data active = inhibition above about 27%
# Target sequence (P9WQA3 whole entry, looked up): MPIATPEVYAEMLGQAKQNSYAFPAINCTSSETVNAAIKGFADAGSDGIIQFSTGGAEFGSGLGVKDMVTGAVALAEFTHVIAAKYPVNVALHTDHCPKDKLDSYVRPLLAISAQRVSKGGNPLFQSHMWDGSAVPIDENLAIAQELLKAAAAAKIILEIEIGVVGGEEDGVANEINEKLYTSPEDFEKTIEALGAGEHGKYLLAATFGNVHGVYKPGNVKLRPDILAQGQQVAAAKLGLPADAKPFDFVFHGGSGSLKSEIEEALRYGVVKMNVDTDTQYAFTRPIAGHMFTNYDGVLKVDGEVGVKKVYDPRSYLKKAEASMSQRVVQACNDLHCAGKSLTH
# Mtb hypoxia rep: reduces hypoxia-regulated biosensor signal in M. tuberculosis; M. tuberculosis hypoxia-regulated fluorescent reporter, fluorescence; fluorescence inhibition, % (no concentration beside the values); hit rate 0.1% among 300,000; in the data active = fluorescence inhibition mostly above about 23%, no sharp cut-off; inactive = mostly below about 17%
# Yp Topo-I inh: blocks Yersinia pestis topoisomerase I activity | Y. pestis Topo-I cleavage product accumulation, plate reader | activity, % at 10 µM | hit rate 0.064% among 360,000 | AID 504884; in the data active = activity above about 50%, passing the limit was not always enough
# GDH-TPI counter: counter-screen for M. tuberculosis FBA inhibitors: GDH-TPI coupled enzymes | GDH-TPI coupled enzyme counterscreen, NADH absorbance | inhibition, % at 4.8 µM | hit rate 1.2% among 360,000; in the data active = inhibition above about 30%
# PrP 5UTR inh: inhibition of PrP 5' UTR reporter expression | cell-based PrP 5' UTR mRNA reporter, plate reader | inhibition, % (no concentration beside the values) | hit rate 0.35% among 340,000; in the data active = inhibition above about 52%
# PrPC TRFRET: cell surface PrPC inhibition, primary TR-FRET screen; P04156; TR-FRET read-out; inhibition, % at 13.8 µM; hit rate 0.43% among 370,000; AID 720596; in the data active = inhibition above about 24%
# Hits are given with their value; n = inactive; x = no result given; + = active, no number. Hits are enriched below; roughly 3.8% of the tested compounds scored in any of these assays.
SMILES,Mtb FBA inh,Mtb hypoxia rep,Yp Topo-I inh,GDH-TPI counter,PrP 5UTR inh,PrPC TRFRET
Cc1ccc(/C=C2/C(=N)N3N=C(CC(=O)N4CCCC4)SC3=NC2=O)o1,n,n,n,33,n,n
CCOC(=O)c1c[nH]c(=S)n(-c2ccccc2)c1=O,n,n,n,38.8,n,n
COC(=O)C1=CN(Cc2ccc(OC)c(OC)c2)C=C(C(=O)OC)C1c1cccc(F)c1,123.3,x,n,n,n,n
CCNC(=O)c1cc2c(=O)n3cccc(C)c3nc2n(Cc2ccc(C)cc2)c1=N,112,x,n,n,n,n
C#CCOCCOCCOCCNc1nc(N2CCN(C(=O)C(CCC(=O)O)n3cc(C(N)CO)nn3)CC2)nc(N2CCN(C(=O)C(Cc3ccc(O)cc3)n3cc(C(N)CC(C)C)nn3)CC2)n1 (stereo unspecified),x,n,x,x,x,x
CSc1ccc(CN(C)C(=O)c2cc3ccccc3o2)cc1,n,n,54,n,n,n
COC(CN(C(=O)CCl)C(C(=O)NC1CCCCC1)c1ccc(Cl)cc1)OC (stereo unspecified),n,n,n,n,n,n
O=C(COc1ccc2c3c(c(=O)oc2c1)CCC3)Nc1ccc(CCO)cc1,n,n,n,n,n,n
COc1cccc(C=NNC(=O)Cn2nc([N+](=O)[O-])cc2C)c1,x,n,x,x,x,x
CC(=O)Nc1ccc2nc(NC(=O)c3ccco3)sc2c1,n,n,n,32.3,n,n
COc1ccc(C2C=C(C(=O)O)OC(OCCCCO)C2)cc1 (stereo unspecified),x,n,x,x,x,x
CSc1cc(-c2ccccc2)n(C)c(=O)c1C#N,n,n,n,n,n,n
O=C(CCCOc1ccc(Cl)cc1Cl)Nc1ccccc1C(=O)O,n,33.8,n,n,n,n
COc1ccc(OC)c(/C=N/NC(=O)Cn2ccnc2C)c1,165,x,n,n,n,n
CN1CCCCc2c1nc1ccccc1c2N (tested in a mixture with another compound),n,n,n,n,n,n
CC(C)NC(=O)c1cc2nc(-c3ccco3)cc(C(F)(F)F)n2n1,n,n,n,n,n,n
NS(=O)(=O)c1ccc(CCNC(=O)COc2ccc3c4c(c(=O)oc3c2)CCC4)cc1,n,n,n,n,n,n
Cc1c(Cl)c(=O)oc2cc(OCC(=O)N3CCCC(C)C3)ccc12 (stereo unspecified),+,n,n,n,n,n
C=CCN1C(=O)C(CC(=O)O)SC1=Nc1ccc(N=Nc2ccccc2)cc1 (stereo unspecified),n,n,n,63.3,n,n
CCOCCCn1c(=NC(=O)c2ccc(OC)c(OC)c2)c(C#N)cc2c(=O)n3cccc(C)c3nc21,x,n,x,x,x,x
COc1ccc(-c2cnnc(N/N=C/c3ccc(O)cc3)n2)cc1,n,x,n,34,n,n
NC(=N\N=Cc1ccco1)/C(N)=N/N=Cc1ccco1,n,n,n,58.1,n,n
CC1(C)CC(N2CCOCC2)=CC(=[N+]2CCOCC2)C1,n,n,n,n,n,n
O=c1c2ccccc2oc2cc(NCCCN3CCOCC3)ccc12,+,n,n,n,n,n
O=C(NN=Cc1cn(CC(=O)N2CCOCC2)c2ccccc12)c1cccnc1,x,n,x,x,x,x
SMILES,Mtb FBA inh,Mtb hypoxia rep,Yp Topo-I inh,GDH-TPI counter,PrP 5UTR inh,PrPC TRFRET
COc1cc(C=CC(=O)OCC(=O)Nc2ccccc2Cl)cc(OC)c1OC,x,n,x,x,x,x
O=C(Nc1ccc(-c2nc3ccc(NC(=O)c4cccs4)cc3[nH]2)cc1)c1cccs1,n,n,n,51,n,n
Cc1cccn2c(=O)c3cc(C(=O)NC(C)C)c(=N)n(Cc4ccncc4)c3nc12,+,x,n,n,n,n
CC(C)n1c(=O)c2ccccc2n1Cc1cn(Cc2cccnc2)nn1,153.5,x,x,x,x,n
NCCSC1CC(=O)N(c2ccc(Cl)c(Cl)c2)C1=O (stereo unspecified),46.6,n,n,n,n,n
COc1cccc(Cn2c3ccc(NC(=O)CC(C)C(F)(F)F)cc3c(=O)n2C)c1 (stereo unspecified),143,x,n,n,x,n
CCc1nnc(NS(=O)(=O)c2ccc(NC(=O)OC)cc2)s1,n,n,n,n,n,n
CCOC(=O)c1ccc(NC2=CC(=O)CC(c3ccco3)C2)cc1 (stereo unspecified),n,n,n,59.8,n,n
N#C/C(=C/c1cccs1)c1ccccn1,n,n,n,33.2,n,n
Cn1c(NC(=O)c2ccccc2F)c(-c2cccs2)c(=O)c2ccccc21,n,n,n,43,n,n
COC(=O)N/N=C/c1ccc(-c2ccccc2Cl)o1,n,x,n,35.2,n,n
CCN(c1ccccc1)S(=O)(=O)c1cc(C(=O)Oc2ccc3c(C)cc(=O)oc3c2)ccc1C,+,x,n,n,n,n
COc1ccc(/C=C2\SC(=O)N(CC(=O)NNC(=O)c3ccccc3O)C2=O)cc1,n,n,n,33,n,n
COc1ccc(/C=C/C(=O)NC(=S)Nc2ccc(S(=O)(=O)Nc3ccc(OC)nn3)cc2)cc1,n,n,n,39,n,n
CN(N)C(=S)NCc1ccccc1,+,n,n,n,n,n
O=C(O)COc1ccc2c(c1)O/C(=C\c1cccs1)C2=O,n,n,n,41.8,n,n
Cc1ccccc1OCC(=O)NN=Cc1ccc(N(C)C)cc1,x,n,x,x,x,x
O=C(O)/C=C/c1ccc(S(=O)(=O)Nc2ccccc2C(=O)Nc2ccc(F)cc2)cc1,n,n,n,n,n,n
CCCc1cc(C(=O)Cc2ccc(F)cc2)c(O)cc1O,n,x,n,32,n,n
CCOC(=O)C1=C(C)N=c2sc(=C3C(=O)Nc4ccccc43)c(=O)n2C1c1ccc2c(c1)OCO2 (stereo unspecified),x,n,x,x,x,x
COc1ccc2ccc(OC)c(C=Nn3cnnc3)c2c1,x,n,x,x,x,x
Cc1ccc(OCC(=O)N2CCC3(CC2)CC(=O)c2ccccc2O3)cc1,n,n,n,n,n,n
O=C(O)c1ccc(/C=C2\SC(=S)N(Nc3ccccc3)C2=O)cc1,n,n,n,34,n,n
COC(=O)C1=C(C(=O)OC)C2N(Cc3ccccc3)c3ccccc3[C@@]23CC(C(=O)OC)N(C(=O)COCc2ccccc2)C3=N1 (stereo partly specified),x,n,x,x,x,x
O=C(NN=Cc1cccnc1)c1ccc(Cl)s1,x,n,x,x,x,x
SMILES,Mtb FBA inh,Mtb hypoxia rep,Yp Topo-I inh,GDH-TPI counter,PrP 5UTR inh,PrPC TRFRET
CCOC(=O)C1CCN(C(=O)c2cc3c(=O)n4ccccc4nc3n2C)CC1,132.6,n,n,n,n,n
COC(=O)/C(C#N)=C/c1c(N2CCN(c3ccccc3)CC2)nc2c(C)cccn2c1=O,n,n,n,n,n,n
O=C(/C=C/c1ccccc1)Nc1nc(-c2ccncc2)cs1,n,n,n,37.8,n,n
CSc1ccc(/C=C(\NC(=O)c2ccco2)C(=O)N2CCCCC2)cc1,n,n,n,37,n,n
CCOc1ccc(CN2CCN(c3cc(C)nc4c5c(C)cc(C)nc5nn34)CC2)cc1,x,n,x,x,x,x
COc1ccc(N(CC(=O)NN=Cc2ccc3c(c2)OCO3)S(=O)(=O)c2ccc(NC(C)=O)cc2)cc1,x,n,x,x,x,x
O=C(NN1C(=O)/C(=C/c2cccs2)SC1=S)c1ccncc1,n,n,n,34,n,n
COc1ccc(/C=N/NC(=O)c2cc(-c3ccc(C)cc3C)nc3ccccc23)cc1COC(C)=O,n,x,n,34.7,n,n
CCOC(=O)CN1N=C(/C=C/c2ccccc2)CCC1=O,n,x,n,n,n,n
CCN(CC)c1ccc(/C=C2/C(=O)NC(=O)N(CC3CCCO3)C2=O)cc1 (stereo unspecified),n,x,n,40,n,n
